According to the supplement of paper PMC6555819:

Tests used:
Assay in all cases: PBM binding z-score (relative to random genomic background probes); higher = stronger binding; sequences stand for … in GC…GCGATTGACAGCGTAGAATGAAGG
[1] = test system: FXR:RXRa (NR concentration 270 nM, RXRa partner concentration 90 nM)
Outline: (§1)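 Binding buffer was PBS pH 7.4 with 2% milk, 0.02% Triton X-100, 1 mM DTT, 0.2 mg/mL BSA and 0.4 mg/ml salmon testes DNA. In it, ligand-free nuclear receptor dimers were incubated 1 h on custom Agilent 4×180K protein-binding microarrays carrying double-stranded probes. Antibodies against each partner (one per run) detected binding, and z-scores were calculated against random background probes after regression normalization of scanned fluorescence.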

[2] = test system: LXRa:RXRa (NR concentration 270 nM, RXRa partner concentration 90 nM)
Outline: as §1

[3] = test system: LXRa homodimer (NR concentration 270 nM)
Outline: as §1

[4] = test system: LXRb:RXRa (NR concentration 270 nM, RXRa partner concentration 90 nM)
Outline: as §1

[5] = test system: LXRb homodimer (NR concentration 270 nM)
Outline: as §1

[6] = test system: PPARa:RXRa (NR concentration 270 nM, RXRa partner concentration 90 nM)
Outline: as §1

[7] = test system: PPARg:RXRa (NR concentration 180 nM, RXRa partner concentration 90 nM)
Outline: as §1

[8] = test system: PPARg:RXRa 270nM:90nM, anti-RXR (NR concentration 270 nM, RXRa partner concentration 90 nM)
Outline: as §1

[9] = test system: PPARg:RXRa 30nM:10nM, anti-RXR (NR concentration 30 nM, RXRa partner concentration 10 nM)
Outline: as §1

[10] = test system: PPARg:RXRa 90nM:30nM, anti-RXR (NR concentration 90 nM, RXRa partner concentration 30 nM)
Outline: as §1

[11] = test system: PPARg:RXRa DBDmut IVT, anti-RXR (DBD mutation: RXRa K156A/R161A, NR concentration 270 nM, RXRa partner concentration 90 nM)
Outline: as §1

[12] = test system: PPARg:RXRa IVT, anti-PPARg (NR concentration 270 nM, RXRa partner concentration 90 nM)
Outline: as §1

[13] = test system: PPARg DBDmut:RXRa IVT, anti-PPARg (DBD mutation: PPARg1 K132A/R137A, NR concentration 270 nM, RXRa partner concentration 90 nM)
Outline: as §1

[14] = test system: PPARg DBDmut IVT, anti-PPARg (DBD mutation: PPARg1 K132A/R137A, NR concentration 270 nM)
Outline: as §1

[15] = test system: PPARg homodimer (NR concentration 180 nM)
Outline: as §1

[16] = test system: PXR:RXRa (NR concentration 270 nM, RXRa partner concentration 90 nM)
Outline: as §1

[17] = test system: PXR homodimer (NR concentration 270 nM)
Outline: as §1

[18] = test system: RARa:RXR (NR concentration 270 nM, RXRa partner concentration 90 nM)
Outline: as §1

[19] = test system: RARa homodimer (NR concentration 270 nM)
Outline: as §1

[20] = test system: RARb:RXRa (NR concentration 270 nM, RXRa partner concentration 90 nM)
Outline: as §1

Sequence | PBM binding z-score [1] | PBM binding z-score [2] | PBM binding z-score [3] | PBM binding z-score [4] | PBM binding z-score [5] | PBM binding z-score [6] | PBM binding z-score [7] | PBM binding z-score [8] | PBM binding z-score [9] | PBM binding z-score [10] | PBM binding z-score [11] | PBM binding z-score [12] | PBM binding z-score [13] | PBM binding z-score [14] | PBM binding z-score [15] | PBM binding z-score [16] | PBM binding z-score [17] | PBM binding z-score [18] | PBM binding z-score [19] | PBM binding z-score [20]
TAGCCTAGGTCAGATCGGGCCAGTAGACGCTATA | 2.39 | 0.985 | -0.414 | 0.183 | -0.713 | 1.45 | 0.406 | 0.586 | -0.637 | 0.224 | 0.0206 | 1.03 | -0.87 | -1.34 | 0.0238 | 0.619 | -0.847 | 0.622 | -1.52 | 2.99
CCTAGATGGTCAAGGTCACACACGCTATAGGTAC | 4.6 | 3.62 | 2.05 | 3.69 | 0.665 | 4.2 | 3.13 | 3.56 | 1.34 | 2.46 | 1.66 | 3.08 | 1.08 | 0.88 | 3.58 | 4.21 | 2.09 | 4.57 | 2.52 | 4.29
CGTCAAAGTTCAATGTAACGTAACAGAAAGCAGC | 6.08 | 5.08 | 3.29 | 3.5 | 1.74 | 4.08 | 3.65 | 4.35 | 1.83 | 3.34 | 0.367 | 1.51 | 1.4 | 0.705 | 2.6 | 4.03 | 4 | 3.03 | 1.95 | 4.83
ACTAGCAGGCCAAGGCTCACTCAAGATTAGTCCG | -0.393 | -0.377 | -0.331 | -0.701 | -0.95 | -0.271 | 0.588 | 0.682 | -0.134 | 0.168 | 1.13 | 0.144 | -0.648 | -0.572 | -0.478 | -0.766 | -0.282 | -0.478 | -0.56 | 0.257
CTCGAAAGGTCGGTTGATGTGAGTATACGGATAA | 1.88 | 1.52 | -0.145 | 1.45 | 0.455 | 2.31 | 0.418 | 0.917 | 0.204 | 0.223 | 0.122 | 0.641 | 0.802 | 0.00433 | 1.37 | 1.07 | 0.216 | 1.41 | 0.252 | 2.86
GCAGACAGGTGAGACGCAGGTAACTCAGGGTGGC | -0.153 | -0.129 | -0.774 | -0.355 | -1.18 | 0.164 | 0.374 | -0.0915 | -0.758 | -0.532 | 0.0725 | 0.0836 | -0.435 | -0.858 | -0.513 | -0.282 | -0.385 | 0.154 | -0.0204 | 0.422
AGAACGAGGGCACGGTGAGTTGATAGCAGAGTAG | 1.12 | 0.775 | -0.352 | 0.306 | -0.638 | 2.61 | 2.7 | 2.19 | 0.933 | 1.2 | 3.46 | 4.14 | 1.46 | 0.552 | 0.477 | 1.76 | 0.0665 | 1.27 | -0.263 | 2.75
CCTACTGGGCCAAAGGTCATTGGTTCCAATGCTC | 5.06 | 5.15 | 4.28 | 4.94 | 0.631 | 6.49 | 11.6 | 9.63 | 10.5 | 10.3 | 5.02 | 6.55 | 0.0482 | -0.387 | 2.89 | 5.41 | 2.21 | 6.04 | 0.819 | 4.51
TCTTGTAGATCAGCAGGTTAAGGAAGCTGGCCAA | 0.249 | 0.362 | -0.204 | 0.224 | -0.678 | 0.814 | -0.515 | 1.47 | 2.53 | 2.02 | 1.63 | 0.577 | -1.02 | -0.0477 | -0.0347 | 0.121 | -0.363 | 0.277 | -0.25 | 0.316
ACTTACGGGTTAACGAGGTTATAGCACGCGTATA | 2.07 | 2.74 | 0.54 | 2.31 | 0.221 | 3.12 | 1.66 | 2.16 | 0.682 | 1.49 | 1.74 | 2.15 | 0.886 | 1.18 | 1.01 | 2.88 | 0.801 | 2.6 | 0.88 | 1.69
TTACCAAGATGAAGGTCGTTGATCCCTCTGTAGA | 1.47 | 1.91 | -0.0555 | 1.48 | -0.663 | 1.33 | 0.406 | 1.7 | 1.5 | 1.72 | 0.471 | 0.0475 | 0.286 | 0.663 | 0.704 | 1.15 | -0.0787 | 1.18 | 0.48 | 0.617
AGAATGAGGTTATTAATATCAGGGAATTGCGGTC | 1.19 | 1.32 | 0.394 | 1.3 | -0.0827 | 2.47 | 1.54 | 1.67 | 0.598 | 1.35 | 2.96 | 2.52 | 1.52 | 0.456 | 0.953 | 1.27 | 0.447 | 1.32 | 0.74 | 1.18
ACTATTAGTTGAGACAAGGGCAACCGATAGGTTG | 0.264 | -0.00254 | -0.143 | -0.136 | 0.202 | 0.0106 | 0.795 | 0.412 | 0.214 | 0.411 | -0.102 | 0.38 | 0.684 | 0.362 | 1.21 | 0.594 | 0.47 | 0.553 | 0.821 | 1.17
AGATTGAGGTTAAGATCAGGGAAACAGAATACAT | 2.48 | 2.1 | 0.386 | 2.06 | 0.34 | 3.45 | 1.96 | 2.19 | 0.935 | 1.82 | 2.1 | 2.29 | 1.37 | 1.38 | 1.06 | 1.3 | 0.986 | 1.87 | 1.33 | 2.08
